# Article PMC7862700, “An all-to-all approach to the identification of sequence-specific readers for epigenetic DNA modifications on cytosine”
# Tests used:
# Experiment in all cases: DAPPL (digital affinity profiling via proximity ligation, sequencing); 10 mM Tris-HCl pH 7.5, 50 mM NaCl, 1 mM DTT, 4% glycerol, room temperature, 30 min; GST-TFs on glutathione beads, 16-mer random dsDNA library, 0.1% formaldehyde crosslink after washing; high values mean tight binding
# FLI1 = biological target: T1, FLI1 (Homo sapiens, UniProt Q01543 1-452); conditions: protein: recombinant; tags: N-terminal GST; dsDNA, one strand shown
# T1 sequence: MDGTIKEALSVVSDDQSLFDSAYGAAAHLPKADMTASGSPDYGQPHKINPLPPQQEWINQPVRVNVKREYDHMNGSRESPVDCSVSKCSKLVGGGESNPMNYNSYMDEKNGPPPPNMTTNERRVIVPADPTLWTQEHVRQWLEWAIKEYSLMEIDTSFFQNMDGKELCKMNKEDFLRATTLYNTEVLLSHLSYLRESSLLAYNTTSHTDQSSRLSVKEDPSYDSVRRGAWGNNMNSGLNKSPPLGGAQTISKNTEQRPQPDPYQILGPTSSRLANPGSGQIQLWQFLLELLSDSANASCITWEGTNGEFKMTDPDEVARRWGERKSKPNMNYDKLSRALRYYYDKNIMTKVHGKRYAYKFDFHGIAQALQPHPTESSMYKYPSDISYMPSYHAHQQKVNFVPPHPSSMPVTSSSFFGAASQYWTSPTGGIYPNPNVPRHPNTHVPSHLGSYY
# How it was run: (§1)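 Each value of binding signal is a hexamer's read frequency for a factor divided by the same hexamer's frequency in the tag-only sample. Barcoded, bead-captured GST fusions of human transcription factors made in yeast were pooled with that sample and incubated with 200 nmole of a random double-stranded 16-mer DNA library in Tris/NaCl/DTT/glycerol buffer at room temperature for 30 min. Washing, 0.1% formaldehyde crosslinking, proximity ligation, PCR and Illumina NextSeq500 sequencing followed.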
# ELK3 = biological target: T2, ELK3 (Homo sapiens, UniProt P41970 1-407); conditions: protein: recombinant; tags: N-terminal GST; dsDNA, one strand shown
# T2 sequence: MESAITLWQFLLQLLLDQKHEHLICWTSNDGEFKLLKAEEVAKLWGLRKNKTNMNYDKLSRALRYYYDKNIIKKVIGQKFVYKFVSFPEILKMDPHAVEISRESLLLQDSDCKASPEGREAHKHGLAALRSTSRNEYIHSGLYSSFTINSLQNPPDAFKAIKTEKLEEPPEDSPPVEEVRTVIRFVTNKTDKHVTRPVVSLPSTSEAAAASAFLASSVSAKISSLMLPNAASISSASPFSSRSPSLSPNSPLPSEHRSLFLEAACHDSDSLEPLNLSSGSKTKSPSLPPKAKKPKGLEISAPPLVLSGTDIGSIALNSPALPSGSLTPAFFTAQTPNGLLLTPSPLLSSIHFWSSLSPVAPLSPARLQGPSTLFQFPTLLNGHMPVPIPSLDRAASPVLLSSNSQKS
# How it was run: as §1
# SPI1 = SPI1 (Homo sapiens, UniProt P17947 1-270); conditions: protein: recombinant; tags: N-terminal GST; dsDNA, one strand shown
# How it was run: as §1
# ELF5 = biological target: T3, ELF5 (Homo sapiens, UniProt Q9UKW6-2 1-255); conditions: protein: recombinant; tags: N-terminal GST; dsDNA, one strand shown
# T3 sequence: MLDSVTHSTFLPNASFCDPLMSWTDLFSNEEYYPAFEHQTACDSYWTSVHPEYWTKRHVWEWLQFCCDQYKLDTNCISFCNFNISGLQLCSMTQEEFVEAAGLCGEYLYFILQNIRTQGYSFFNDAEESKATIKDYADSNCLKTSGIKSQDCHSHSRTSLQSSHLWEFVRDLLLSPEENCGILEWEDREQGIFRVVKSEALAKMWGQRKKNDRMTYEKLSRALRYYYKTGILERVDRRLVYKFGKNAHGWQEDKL
# How it was run: as §1
# HSF1 = HSF1 (Homo sapiens, UniProt Q00613 1-529); conditions: protein: recombinant; tags: N-terminal GST; chain copies: 3; dsDNA, one strand shown
# Sequence of HSF1 (Q00613 whole entry): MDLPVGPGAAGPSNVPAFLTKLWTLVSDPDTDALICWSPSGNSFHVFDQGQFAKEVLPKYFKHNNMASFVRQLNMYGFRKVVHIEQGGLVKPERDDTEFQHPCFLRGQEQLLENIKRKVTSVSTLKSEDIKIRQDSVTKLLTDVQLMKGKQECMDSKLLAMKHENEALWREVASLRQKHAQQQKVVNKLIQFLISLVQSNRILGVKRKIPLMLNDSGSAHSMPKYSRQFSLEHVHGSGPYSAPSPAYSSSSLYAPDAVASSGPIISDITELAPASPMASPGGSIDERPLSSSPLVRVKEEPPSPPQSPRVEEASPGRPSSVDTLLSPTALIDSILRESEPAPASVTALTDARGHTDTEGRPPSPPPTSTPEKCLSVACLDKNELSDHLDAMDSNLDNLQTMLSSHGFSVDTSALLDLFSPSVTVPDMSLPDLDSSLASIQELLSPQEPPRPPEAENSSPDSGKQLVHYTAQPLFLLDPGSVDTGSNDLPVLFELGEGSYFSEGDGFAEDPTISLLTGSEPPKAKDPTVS
# How it was run: as §1
# SPIC = biological target: T4, SPIC (Homo sapiens, UniProt Q8N5J4 1-248); conditions: protein: recombinant; tags: N-terminal GST; dsDNA, one strand shown
# T4 sequence: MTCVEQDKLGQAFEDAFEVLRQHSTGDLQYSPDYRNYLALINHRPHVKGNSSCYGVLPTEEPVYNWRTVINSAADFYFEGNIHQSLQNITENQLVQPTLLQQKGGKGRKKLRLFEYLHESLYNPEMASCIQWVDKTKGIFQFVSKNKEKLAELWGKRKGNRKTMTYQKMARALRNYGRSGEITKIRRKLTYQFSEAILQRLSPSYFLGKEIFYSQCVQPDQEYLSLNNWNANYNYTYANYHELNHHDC
# How it was run: as §1
# CRX = CRX (Homo sapiens, UniProt O43186 1-299); conditions: protein: recombinant; tags: N-terminal GST; dsDNA, one strand shown
# Sequence of CRX (O43186 whole entry): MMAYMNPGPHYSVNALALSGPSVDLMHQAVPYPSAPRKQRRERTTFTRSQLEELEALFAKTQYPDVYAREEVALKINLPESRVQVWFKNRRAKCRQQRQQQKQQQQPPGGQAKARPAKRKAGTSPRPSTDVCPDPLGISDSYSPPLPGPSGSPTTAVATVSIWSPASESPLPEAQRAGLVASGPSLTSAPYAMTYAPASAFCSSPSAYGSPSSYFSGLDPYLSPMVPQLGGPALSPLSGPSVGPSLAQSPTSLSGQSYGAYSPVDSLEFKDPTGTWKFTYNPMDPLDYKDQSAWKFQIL
# How it was run: as §1
Sequence,binding signal (FLI1),binding signal (ELK3),binding signal (SPI1),binding signal (ELF5),binding signal (HSF1),binding signal (SPIC),binding signal (CRX)
CAGCAT,"1.04 fold enrichment (6-mer frequency, TF over GST control)","1.19 fold enrichment (6-mer frequency, TF over GST control)",–,–,–,–,–
CCCAAG,"1.09 fold enrichment (6-mer frequency, TF over GST control)","1 fold enrichment (6-mer frequency, TF over GST control)","1.03 fold enrichment (6-mer frequency, TF over GST control)",–,–,–,–
TCAGTT,"1.02 fold enrichment (6-mer frequency, TF over GST control)","1.09 fold enrichment (6-mer frequency, TF over GST control)",–,–,–,–,–
AGGACC,"1.13 fold enrichment (6-mer frequency, TF over GST control)","1.15 fold enrichment (6-mer frequency, TF over GST control)",–,"1.1 fold enrichment (6-mer frequency, TF over GST control)",–,–,–
ACGCCG,"1.15 fold enrichment (6-mer frequency, TF over GST control)","1.11 fold enrichment (6-mer frequency, TF over GST control)","1.09 fold enrichment (6-mer frequency, TF over GST control)",–,–,–,–
TAGCGT,–,–,–,–,"1.04 fold enrichment (6-mer frequency, TF over GST control)","1.02 fold enrichment (6-mer frequency, TF over GST control)","1.15 fold enrichment (6-mer frequency, TF over GST control)"
CGAAGG,–,–,–,–,"1.31 fold enrichment (6-mer frequency, TF over GST control)","1.08 fold enrichment (6-mer frequency, TF over GST control)",–
CATAAT,–,–,"1 fold enrichment (6-mer frequency, TF over GST control)",–,"1.37 fold enrichment (6-mer frequency, TF over GST control)","1.24 fold enrichment (6-mer frequency, TF over GST control)","1.93 fold enrichment (6-mer frequency, TF over GST control)"
CGGTTA,"1.05 fold enrichment (6-mer frequency, TF over GST control)","1 fold enrichment (6-mer frequency, TF over GST control)","1 fold enrichment (6-mer frequency, TF over GST control)","1.07 fold enrichment (6-mer frequency, TF over GST control)",–,–,–
TCAAGT,–,"1.13 fold enrichment (6-mer frequency, TF over GST control)","1.06 fold enrichment (6-mer frequency, TF over GST control)",–,"1.08 fold enrichment (6-mer frequency, TF over GST control)","1.12 fold enrichment (6-mer frequency, TF over GST control)","1.12 fold enrichment (6-mer frequency, TF over GST control)"
ACAAGA,–,–,–,–,"1 fold enrichment (6-mer frequency, TF over GST control)","1.06 fold enrichment (6-mer frequency, TF over GST control)",–
AGAAGT,–,"1.11 fold enrichment (6-mer frequency, TF over GST control)","1.24 fold enrichment (6-mer frequency, TF over GST control)","1.1 fold enrichment (6-mer frequency, TF over GST control)","1.45 fold enrichment (6-mer frequency, TF over GST control)","1.19 fold enrichment (6-mer frequency, TF over GST control)",–
TAGGGC,–,–,"1.01 fold enrichment (6-mer frequency, TF over GST control)","1.03 fold enrichment (6-mer frequency, TF over GST control)","1.05 fold enrichment (6-mer frequency, TF over GST control)","1.11 fold enrichment (6-mer frequency, TF over GST control)","1.22 fold enrichment (6-mer frequency, TF over GST control)"
CATTAA,–,–,"1.04 fold enrichment (6-mer frequency, TF over GST control)",–,"1.36 fold enrichment (6-mer frequency, TF over GST control)","1.08 fold enrichment (6-mer frequency, TF over GST control)","1.92 fold enrichment (6-mer frequency, TF over GST control)"
CGACTG,–,"1.02 fold enrichment (6-mer frequency, TF over GST control)","1.04 fold enrichment (6-mer frequency, TF over GST control)","1.04 fold enrichment (6-mer frequency, TF over GST control)","1.02 fold enrichment (6-mer frequency, TF over GST control)","1 fold enrichment (6-mer frequency, TF over GST control)",–
ATCAAA,–,"1.08 fold enrichment (6-mer frequency, TF over GST control)","1.06 fold enrichment (6-mer frequency, TF over GST control)","1.02 fold enrichment (6-mer frequency, TF over GST control)","1.1 fold enrichment (6-mer frequency, TF over GST control)",–,"1.31 fold enrichment (6-mer frequency, TF over GST control)"
AGAAAA,–,"1 fold enrichment (6-mer frequency, TF over GST control)","1.11 fold enrichment (6-mer frequency, TF over GST control)","1.02 fold enrichment (6-mer frequency, TF over GST control)","2.39 fold enrichment (6-mer frequency, TF over GST control)","1.04 fold enrichment (6-mer frequency, TF over GST control)","1.27 fold enrichment (6-mer frequency, TF over GST control)"
TCGTAT,–,"1.01 fold enrichment (6-mer frequency, TF over GST control)","1.02 fold enrichment (6-mer frequency, TF over GST control)","1.01 fold enrichment (6-mer frequency, TF over GST control)","1.06 fold enrichment (6-mer frequency, TF over GST control)","1.06 fold enrichment (6-mer frequency, TF over GST control)","1.09 fold enrichment (6-mer frequency, TF over GST control)"
GACTTA,–,–,–,–,"1.34 fold enrichment (6-mer frequency, TF over GST control)","1.08 fold enrichment (6-mer frequency, TF over GST control)","1.93 fold enrichment (6-mer frequency, TF over GST control)"
CCCCTA,–,"1.38 fold enrichment (6-mer frequency, TF over GST control)","1.08 fold enrichment (6-mer frequency, TF over GST control)","1.1 fold enrichment (6-mer frequency, TF over GST control)","1.02 fold enrichment (6-mer frequency, TF over GST control)","1.25 fold enrichment (6-mer frequency, TF over GST control)","1.15 fold enrichment (6-mer frequency, TF over GST control)"
CGTAAA,–,"1.17 fold enrichment (6-mer frequency, TF over GST control)","1.09 fold enrichment (6-mer frequency, TF over GST control)","1.14 fold enrichment (6-mer frequency, TF over GST control)","1.17 fold enrichment (6-mer frequency, TF over GST control)","1.09 fold enrichment (6-mer frequency, TF over GST control)","1.15 fold enrichment (6-mer frequency, TF over GST control)"
CTAGCG,–,–,"1.15 fold enrichment (6-mer frequency, TF over GST control)","1.07 fold enrichment (6-mer frequency, TF over GST control)","1.3 fold enrichment (6-mer frequency, TF over GST control)","1.03 fold enrichment (6-mer frequency, TF over GST control)","1.06 fold enrichment (6-mer frequency, TF over GST control)"
TGACGG,"1.01 fold enrichment (6-mer frequency, TF over GST control)",–,"1.02 fold enrichment (6-mer frequency, TF over GST control)","1.06 fold enrichment (6-mer frequency, TF over GST control)",–,–,–
GCGTCT,–,"1.13 fold enrichment (6-mer frequency, TF over GST control)","1.04 fold enrichment (6-mer frequency, TF over GST control)","1.08 fold enrichment (6-mer frequency, TF over GST control)","1.01 fold enrichment (6-mer frequency, TF over GST control)","1.11 fold enrichment (6-mer frequency, TF over GST control)",–
GGCTAA,–,"1.02 fold enrichment (6-mer frequency, TF over GST control)",–,–,"1.15 fold enrichment (6-mer frequency, TF over GST control)","1.03 fold enrichment (6-mer frequency, TF over GST control)","1.61 fold enrichment (6-mer frequency, TF over GST control)"
AGGATG,"1.07 fold enrichment (6-mer frequency, TF over GST control)",–,–,"1.23 fold enrichment (6-mer frequency, TF over GST control)",–,–,–
